Values joined by “and” are separate entries in the source; they are usually repeats but may differ in a detail not shown here. Identical values can stand only once.

Common to all, as to format: functional
For experiment [1], the target named is Solute carrier family 2, facilitated glucose transporter member 1 (Homo sapiens) (UniProt P11166). The experiment is described as follows: ST_JUDE_LEISH: Cytotoxicity at 2uM final concentration against transgenic Leishmania Mexicana promastigotes LmGLUT1 that are glucose transport deficient and complemented with the human glucose transporter GLUT1. Activity is measured by DNA content using SYBR green in vitro.

The target of experiment [2] is Hexose transporter 1 (Plasmodium falciparum) (UniProt O97467). As to the kind of experiment: ST_JUDE_LEISH: Cytotoxicity at 2uM final concentration against transgenic Leishmania Mexicana promastigotes LmPfHT that are glucose transport deficient and complemented with the Plasmodium falciparum hexose transporter. Activity is measured by DNA content using SYBR green in vitro.

For experiment [3], the target named is Glucose transporter (Leishmania mexicana) (UniProt O61059). As to the kind of experiment: ST_JUDE_LEISH: Cytotoxicity at 2uM final concentration against transgenic Leishmania Mexicana promastigotes LmGT2 that are glucose transport deficient and complemented with the L. Mexicana glucose transporter 2. Activity is measured by DNA content using SYBR green in vitro.

Solute carrier family 2, facilitated glucose transporter member 1 (Homo sapiens), sequence (P11166 whole entry): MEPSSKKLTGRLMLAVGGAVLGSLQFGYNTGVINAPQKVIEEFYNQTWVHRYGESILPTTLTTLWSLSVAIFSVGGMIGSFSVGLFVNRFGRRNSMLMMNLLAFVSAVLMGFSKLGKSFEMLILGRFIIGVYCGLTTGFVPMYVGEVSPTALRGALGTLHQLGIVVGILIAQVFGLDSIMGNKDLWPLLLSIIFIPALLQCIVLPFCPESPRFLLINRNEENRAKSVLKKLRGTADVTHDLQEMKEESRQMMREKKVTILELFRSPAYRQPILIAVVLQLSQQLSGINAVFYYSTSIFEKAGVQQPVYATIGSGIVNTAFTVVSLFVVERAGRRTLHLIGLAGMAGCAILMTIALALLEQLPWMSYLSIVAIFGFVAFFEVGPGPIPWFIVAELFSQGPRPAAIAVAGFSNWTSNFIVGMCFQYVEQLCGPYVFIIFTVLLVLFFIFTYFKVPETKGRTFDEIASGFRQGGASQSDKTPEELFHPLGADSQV

In general, inhibition refers to the change of the read-out against control, counted positive when it falls. As for `C/C=C1/CN2CC[C@H]1C[C@H]2[C@H](O)c1ccnc2ccc(OC)cc12`, the inhibition is -0.87% in experiment [1], -2.22% in experiment [2] and 2.08% in experiment [3].

On to `CC[C@H]1CN2CC[C@H]1C[C@H]2[C@H](OC(=O)c1ccccc1)c1cc(C#N)nc2ccc(OC)cc12`, for which the inhibition in experiment [1] is 1.81%; in experiment [2] it was -0.58%; in experiment [3] it was 0.6%.

For `CC[C@H]1CN2CC[C@H]1C[C@H]2[C@@H](O)c1cc(OCCCN(C)C)nc2ccc(OC)cc12`, the inhibition in experiment [1] was -1.68%; in experiment [2], -1.68%; in experiment [3], -0.74%.

Take `Cc1nc(N)nc(N)c1-c1cccc(Cl)c1`: the inhibition was 3.73% in experiment [1], 4.7% in experiment [2] and 1.38% in experiment [3].

With `S=C(Nc1ccccc1Cl)NC1CCC(CN2CCC(c3c[nH]c4ccccc34)CC2)CC1` (stereo not given), the inhibition in experiment [1] was 5.7%; in experiment [2], 8.06%; in experiment [3] it was 3.34%.

As to `O=C(/C=C/c1cc(F)c(F)cc1F)N1CCC(CN2CCC(c3c[nH]c4ccccc34)CC2)CC1`, the inhibition stood at 0.47% in experiment [1], 1.36% in experiment [2] and 0.46% in experiment [3].

Regarding `CCCCCCCN1C2CCC1CC(CCOc1ccnc3ccc(OC)cc13)C2` (stereo not given), the results for the inhibition in experiment [1], in experiment [2] and in experiment [3] were 11.4%, 8.68% and 11%, respectively.

As to `CC(=O)N(Cc1ccc(-c2ccc(CNCCc3ccccc3)cc2)cc1)C1CCN(Cc2ccccc2)CC1`, the inhibition in experiment [1] is 1.67%; in experiment [2] it was 1.69%; in experiment [3] it was 1.11%.

Turning to `COc1cc2c(c(OC)c1OC)C[C@H]1c3c(cc4c(c3-2)OCO4)CCN1C`, the inhibition in experiment [1] was -0.22%; in experiment [2], 1.49%; in experiment [3], 1.06%.

In the case of `O=C(C=Cc1ccc(Br)cc1)NC1CCC(CN2CCC(c3c[nH]c4ccccc34)CC2)CC1` (stereo not given), the inhibition in experiment [1] was determined as 2.45%; in experiment [2], 2.86%; in experiment [3], 4.98%.

As to `COC(=O)C(C)(C)c1ccc(CC(C)NCC(O)c2cccc(C(F)(F)F)c2)cc1` (stereo not given), the inhibition was 10.5% in experiment [1], 6.92% in experiment [2] and 9.96% in experiment [3].

Regarding `CCOC(C(=O)OCCN(C(C)C)C(C)C)(c1ccccc1)c1ccccc1`, the results for the inhibition in experiment [1], in experiment [2] and in experiment [3] were -0.14%, 0.41% and -0.37%, respectively.

For the compound `CCCCCCCSc1ccc(CC(C)NCC(O)c2cccc(Cl)c2)cc1` (stereo not given), the inhibition in experiment [1] turned out to be 4.14%; in experiment [2], 4.49%; in experiment [3], 4.37%.

Consider `Cc1ccc(CC(C)NCC(O)c2cccc(C(F)(F)F)c2)cc1` (stereo not given), for which the inhibition in experiment [1] is 1.64% and 2.89%; in experiment [2], 4.33% and 0.46%; in experiment [3] it was 1.68% and 0.49%.

As for `CN1CCC(N(C)c2nccc(N3CCN(Cc4cncn4Cc4ccccc4)CC3)n2)CC1`, the figures for the inhibition in experiment [1], in experiment [2] and in experiment [3] were 12.8%, 12.8% and 10.8%, respectively.

On to `COC(=O)c1ccc(CC(C)NCC(O)c2cccc(Br)c2)cc1` (stereo not given), for which the inhibition is -0.96% in experiment [1], -1.92% in experiment [2] and 2.26% in experiment [3].

Regarding `CC(Cc1ccc(SCCSc2ccccc2)cc1)NCC(O)c1cccc(Cl)c1` (stereo not given), the inhibition was 0.69% in experiment [1], -0.5% in experiment [2] and 1.16% in experiment [3].

With `COc1ccc(CCNCc2ccc3nc(N)cc(C)c3c2)cc1`, the values for the inhibition in experiment [1], in experiment [2] and in experiment [3] were -3.73%, -2.84% and -2.66%, respectively.

In the case of `COC(C(=O)OCCC1CCCN1C)(c1ccccc1)C1CCCCC1` (stereo not given), the inhibition came to 11.6% in experiment [1], 10.5% in experiment [2] and 10.5% in experiment [3].

In the case of `O=C(/C=C/c1ccc(C(F)(F)F)cc1)NC1CCC(CN2CCC(c3c[nH]c4ccccc34)CC2)CC1` (stereo not given), the inhibition in experiment [1] is 5.55% and -0.04%; in experiment [2], 5.47% and -0.38%; in experiment [3], 0.63% and -2.05%.

As for `COc1nc(N)ncc1C(=O)NC1CN2CCC1CC2` (stereo not given), the inhibition in experiment [1] amounted to 7.43%; in experiment [2] it was 6.98%; in experiment [3], 7.08%.

In the case of `CN(CC(=O)N1CCN(S(=O)(=O)c2cccc(Cl)c2)CC1CN1CCCC1)c1ccc(Cl)c(Cl)c1` (stereo not given), the inhibition in experiment [1] came to 0.54%; in experiment [2] it was 1.78%; in experiment [3] it was 2.07%.

For `CC(=O)N(Cc1cccc(-c2cccc(CNCc3ccc4c(c3)OCO4)c2)c1)C1CCN(Cc2ccccc2)CC1`, the inhibition in experiment [1] stood at 6.88%; in experiment [2], 7.09%; in experiment [3] it was 7.83%.

Turning to `COc1ccc(CC(C)NCC(O)c2cccc(Cl)c2F)cc1` (stereo not given), the inhibition is 1.96% in experiment [1], -0.19% in experiment [2] and 0.32% in experiment [3].

For `FC(F)(F)c1ccc(NC(=S)NC2CCC(CN3CCC(c4c[nH]c5ccccc45)CC3)CC2)cc1` (stereo not given), the inhibition in experiment [1] is 13.2% and 1.58%; in experiment [2] it was 12.7% and 6.46%; in experiment [3] it was 3.66% and 2.93%.

Turning to `COC(=O)c1ccc(CC(C)NCC(O)c2cccc(Oc3cccc(C(F)(F)F)c3)c2)cc1` (stereo not given), the inhibition in experiment [1] was found to be 8.83%; in experiment [2], 6.86%; in experiment [3], 6.56%.

Regarding `O=C(/C=C/c1cc(F)cc(C(F)(F)F)c1)N1CCC(CN2CCC(c3c[nH]c4ccccc34)CC2)CC1`, the inhibition in experiment [1] is 0.47%; in experiment [2], 1.39%; in experiment [3], 2.96%.

As for `CN(c1cc(NC(=O)c2cccs2)ccn1)C1CCN(Cc2cccc(F)c2)CC1`, the inhibition in experiment [1] turned out to be 3.38%; in experiment [2] it was 3%; in experiment [3] it was 5.71%.

Turning to `O=C(Nc1ccc(Oc2ccccc2)cc1)NC1CCC(CN2CCC(c3c[nH]c4ccccc34)CC2)CC1` (stereo not given), the inhibition in experiment [1] is 1.21%; in experiment [2], 0.51%; in experiment [3], -0.05%.

As to `CC[C@H]1CN2CC[C@@H]1C[C@H]2[C@H](O)c1cc(N2CCC(c3ccccc3)CC2)nc2ccc(OC)cc12`, the inhibition in experiment [1] is 8.84%; in experiment [2], 6.56%; in experiment [3], 2.67%.

For the compound `CC(=O)Nc1ccc(CN2CCC(N(C)c3cc(NC(=O)c4cccc(F)c4)ccn3)CC2)cc1`, the inhibition was -0.4% in experiment [1], -0.05% in experiment [2] and 0.23% in experiment [3].

`C/C=C1\CN2CC[C@H]1C[C@H]2[C@H](O)c1ccnc2ccc(OC)cc12`: the inhibition is 10% and 3.4% in experiment [1]; 9.89% and 3.71% in experiment [2]; 9.9% and 2.84% in experiment [3].

For the compound `CCC1(C)CC(CCNCc2ccccc2O)(c2ccc(F)cc2)CCO1` (stereo not given), the inhibition in experiment [1] was 0.23%; in experiment [2] it was 1.85%; in experiment [3], -0.21%.

Turning to `O=C(/C=C/c1ccc(Cl)c(Cl)c1)N1CCC(CN2CCC(c3cn(CC(=O)N4CCCCC4)c4ccccc34)CC2)CC1`, the inhibition in experiment [1] was 2.63%; in experiment [2], 2.05%; in experiment [3], -2.07%.

With `COc1cccc(CN2CCC(CCOC(c3ccccc3)c3ccccc3)CC2)c1O`, the inhibition was 2.87% in experiment [1], -0.08% in experiment [2] and -0.42% in experiment [3].
